Measurements as given in PubChem BioAssay.
Records with an inconclusive call do not appear. Active and inactive are the calls of the source. Unless noted, no cut-off is given here; in the data, nearly all actives have AC50 up to about 26 µM.

What was measured:
[1] = Cy5 fluorescence interference with SSB-bound oligo, artefact control for HCV NS3 helicase inhibitor project, biochemical, NIH Clinical Collection, E. coli SSB (AID 743268; call rule not given here)
[2] = system: Hepatitis C virus NS3 helicase; assay: HCV NS3 helicase inhibitors, primary screen, biochemical, fluorescence polarization, NIH Clinical Collection (AID 743270; call rule not given here); conditions: NS3 helicase binding to Cy5-dT15 DNA, stronger effect = higher value, concentration not given here
[3] = target: Single-stranded DNA-binding protein (Escherichia coli (strain K12)) (UniProt P0AGE0); assay: E. coli SSB displacement from DNA, counter-screen for HCV NS3 helicase inhibitor project, biochemical, fluorescence polarization, NIH Clinical Collection (AID 743271; in the data active = inhibition above about 28%); conditions: stronger effect = higher value, concentration not given here
[4] = fluorescence interference in NS3h assay format, artefact control for HCV NS3 helicase inhibitor project, biochemical, NIH Clinical Collection (AID 743272; call rule not given here;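 note: HCV NS3 helicase with a Cy5 labelled single stranded DNA probe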); conditions: fluorescence interference counterscreen, stronger effect = lower value
[5] = modulation of C. elegans fzo-1 (AID 1259413; call rule not given here;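 note: fzo-1 mutant C. elegans worms in liquid wells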); conditions: C. elegans fzo-1 modulator screen, mean read-out; stronger effect = higher value
[6] = target: ATP-dependent translocase ABCB1 (Homo sapiens) (UniProt P08183); assay: MDR1 (ABCB1) efflux transporter inhibition, cell-based (AID 377; in the data active = fluorescence slope change above about 50%); conditions: MDR1-expressing cells, fluorescent substrate accumulation slope; stronger effect = higher value; concentration not given here
Sequence of ATP-dependent translocase ABCB1 (Homo sapiens) (P08183 whole entry, looked up): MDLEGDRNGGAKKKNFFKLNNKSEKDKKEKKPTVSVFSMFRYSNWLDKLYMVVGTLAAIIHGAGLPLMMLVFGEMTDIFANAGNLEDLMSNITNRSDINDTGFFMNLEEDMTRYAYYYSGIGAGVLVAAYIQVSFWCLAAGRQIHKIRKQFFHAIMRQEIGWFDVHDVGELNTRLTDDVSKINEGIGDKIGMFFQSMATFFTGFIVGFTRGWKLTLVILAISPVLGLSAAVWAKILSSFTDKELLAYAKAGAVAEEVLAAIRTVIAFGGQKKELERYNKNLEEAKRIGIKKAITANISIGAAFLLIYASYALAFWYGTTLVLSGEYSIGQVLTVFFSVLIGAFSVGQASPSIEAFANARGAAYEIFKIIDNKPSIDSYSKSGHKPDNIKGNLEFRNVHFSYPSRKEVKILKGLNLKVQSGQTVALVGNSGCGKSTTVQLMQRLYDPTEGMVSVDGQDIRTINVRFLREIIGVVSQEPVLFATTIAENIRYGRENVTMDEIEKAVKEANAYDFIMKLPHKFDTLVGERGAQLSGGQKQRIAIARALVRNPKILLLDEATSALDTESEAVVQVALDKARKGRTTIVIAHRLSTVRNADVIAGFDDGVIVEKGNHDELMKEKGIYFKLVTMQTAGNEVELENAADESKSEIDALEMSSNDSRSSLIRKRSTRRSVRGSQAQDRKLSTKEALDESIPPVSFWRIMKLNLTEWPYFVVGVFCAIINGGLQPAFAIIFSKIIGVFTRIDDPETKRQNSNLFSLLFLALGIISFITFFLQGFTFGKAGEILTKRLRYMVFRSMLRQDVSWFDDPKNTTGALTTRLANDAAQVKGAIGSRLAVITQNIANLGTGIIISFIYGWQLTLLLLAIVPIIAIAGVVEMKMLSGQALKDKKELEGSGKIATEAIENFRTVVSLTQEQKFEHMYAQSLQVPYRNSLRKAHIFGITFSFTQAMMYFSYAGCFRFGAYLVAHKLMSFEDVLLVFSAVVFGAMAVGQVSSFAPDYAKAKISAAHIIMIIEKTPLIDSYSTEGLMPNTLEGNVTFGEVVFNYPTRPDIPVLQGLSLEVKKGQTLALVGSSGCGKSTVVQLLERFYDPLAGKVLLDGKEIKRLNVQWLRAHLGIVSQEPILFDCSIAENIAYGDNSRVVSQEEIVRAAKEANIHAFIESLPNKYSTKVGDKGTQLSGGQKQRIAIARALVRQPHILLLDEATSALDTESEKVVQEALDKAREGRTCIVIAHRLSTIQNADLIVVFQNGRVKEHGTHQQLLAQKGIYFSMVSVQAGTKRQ

F380Y/beta1 = assay: modulators of BK channel variants, profiling panel, selectivity assay, cell-based, U2OS BacMam, thallium flux, beta subunits (AID 1259406;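 active = thallium flux through the channel raised or lowered by more than 3 SD from vehicle-only wells, actives on both sides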;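 note: initial slope of Thallos dye fluorescence rise after thallium is added; log ratio against the mean of 0.3% DMSO vehicle wells on the same plate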); conditions: at 30 µM
F380Y/beta4 = assay: as above; conditions: at 30 µM
R275C/beta4 = assay: as above; conditions: at 30 µM
R275C/Slo1WT/beta2 = assay: as above; conditions: at 30 µM
[7] = growth inhibition of DIPG glioma cells, dose response, cell-based, SU-DIPG-XIII, MIPE4.0, CellTiter-Glo, qHTS (AID 1347061; cut-off not given, nearly all actives have AC50 up to about 37 µM;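 note: cells exposed to compound for 48 hours before readout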); conditions: SU-DIPG-XIII viability, CellTiter-Glo ATP luminescence
[8] = viability loss in pontine glioma line – cell-based, SU-DIPG-XXV, MIPE5.0, CellTiter-Glo, qHTS, dose response (AID 1347065); conditions: CellTiter-Glo ATP luminescence;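 note: cells exposed to compound for 48 hours before ATP readout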
[9] = JHH-DIPG-1 glioma cell viability, MIPE5.0 library, CellTiter-Glo luminescence, qHTS (AID 1347067); conditions: JHH-DIPG-1 glioma viability, CellTiter-Glo ATP luminescence;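 note: cells exposed to compound for 48 hours before readout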
[10] = SU-DIPG-XXV glioma cell viability, MIPE5.0 library, qHTS (AID 1347068; cut-off not given, nearly all actives have IC50 up to about 30 µM;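 for IC50: cells exposed to compound for 48 hours before viability readout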)
[11] = growth inhibition of DIPG glioma cells, dose response, cell-based, SU-DIPG-XVII, MIPE5.0, CellTiter-Glo, qHTS (AID 1347060); conditions: SU-DIPG-XVII viability, CellTiter-Glo ATP luminescence;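 for AC50: cells exposed to compound for 48 hours before viability readout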
[12] = SU-DIPG-VI glioma cell viability, MIPE4.0 library, CellTiter-Glo luminescence, qHTS (AID 1347066; cut-off not given, nearly all actives have AC50 up to about 30 µM;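 note: cells exposed to compound for 48 hours before readout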); conditions: CellTiter-Glo ATP luminescence
[13] = LFS_MB_P medulloblastoma growth inhibition, cell-based, chromothripsis tumors, cisplatin or BGB combos (AID 1671449; in the data active = inhibition above about 80%;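 note: cells exposed for 96 hours; 0% = vehicle DMSO and 100% = killing by high DMSO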); conditions: LFS_MB_P medulloblastoma cells
[14] = HDN33 neuroblastoma growth inhibition, cell-based, chromothripsis tumors, cisplatin or BGB combos (AID 1671450; in the data active = inhibition above about 80%;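 note: cells exposed to compound for four days; 0% = vehicle DMSO and 100% = cell killing by high DMSO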); conditions: HDN33 neuroblastoma cells, stronger effect = higher value
[15] = HTB85 osteosarcoma cell growth inhibition, synergistic combos for chromothripsis tumors, BGB or cisplatin IC20 combos (AID 1671453; in the data active = inhibition above about 80%;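 note: cells exposed for 96 hours before readout; 0% = vehicle DMSO and 100% = high DMSO killing control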); conditions: HTB85 osteosarcoma cells, drug combinations, stronger effect = higher value

CN[C@@H]1C[C@@H](c2ccc(Cl)c(Cl)c2)c2ccccc21
inactive: fluorescence ratio [1] 0.98 | inhibition [2] -3.56% | inhibition [3] -3.95% | fluorescence ratio [4] 0.97 | mean signal [5] 207

CN(C)C(=O)Oc1cc(OC(=O)N(C)C)cc(C(O)CNC(C)(C)C)c1 (stereo not drawn)
inactive: fluorescence slope change [6] 19%

CCN(CC)CCOC(=O)C(O)(c1ccccc1)c1ccccc1
inactive: fluorescence ratio [1] 0.99 | inhibition [2] -1.19% | inhibition [3] -0.87% | fluorescence ratio [4] 0.98 | mean signal [5] 281 | log fold change Tl+ flux (F380Y/beta1) -0.00425 | log fold change Tl+ flux (F380Y/beta4) 0.0464 | log fold change Tl+ flux (R275C/beta4) 0.00187 | log fold change Tl+ flux (R275C/Slo1WT/beta2) -0.00361

C[N+]1(CCC(C(N)=O)(c2ccccc2)c2ccccc2)CCCCC1
inactive: fluorescence ratio [1] 1.01 | inhibition [2] -1.98% | inhibition [3] -0.1% | fluorescence ratio [4] 0.95 | mean signal [5] 231 | log fold change Tl+ flux (F380Y/beta1) -0.0163 | log fold change Tl+ flux (F380Y/beta4) -0.00383 | log fold change Tl+ flux (R275C/beta4) -0.0252 | log fold change Tl+ flux (R275C/Slo1WT/beta2) 0.0123

Cc1cccc(C)c1NC(=O)CN1CCCC1=O
inactive: outcome [7] | outcome [8] | outcome [9] | outcome [10]

COc1ccc(CN2CCNCC2)c(OC)c1OC
inactive: fluorescence slope change [6] 2.5%

Cn1c(CCCC(=O)O)nc2cc(N(CCCl)CCCl)ccc21
-39.8%: inhibition ([14]; measured here: with cisplatin IC20 combination, at 0.5 µM)
-18.8%: inhibition ([14]; cisplatin combo, at 5 µM)
-12.9%: inhibition ([15]; measured here: with BGB IC20, at 5 µM)
-48.5%: inhibition ([15]; measured here: with cisplatin IC20, at 0.5 µM)
-18.2%: inhibition ([13]; measured here: combination with BGB IC20, at 0.005 µM)
-57.4%: inhibition ([14]; single agent, at 5 µM)
-38%: inhibition ([15]; measured here: with cisplatin IC20, at 5 µM)
-20%: inhibition ([15]; single agent, at 5 µM)
-27.8%: inhibition ([14]; BGB combo, at 5 µM)
inactive: outcome [8] | outcome [12] | outcome [10] | inhibition ([13]; at 0.5 µM, stronger effect = higher value) -19.5% | inhibition ([14]; at 0.5 µM) -43.6% | inhibition ([15]; at 0.5 µM) -34.4%
-29.9%: inhibition ([13]; measured here: combination with cisplatin, at 0.5 µM, stronger effect = higher value)
active: AC50 [11] 20.9 µM
-11.9%: inhibition ([13]; measured here: combination with BGB IC40, at 0.05 µM)
-14.2%: inhibition ([13]; measured here: combination with cisplatin, at 5 µM, stronger effect = higher value)
-46.1%: inhibition ([14]; measured here: with BGB IC20 combination, at 0.5 µM)
-54.6%: inhibition ([15]; measured here: with BGB IC20, at 0.5 µM)
-30.6%: inhibition ([13]; measured here: combination with BGB IC40, at 0.005 µM)

COc1ccc(C(=O)c2c(C)n(CCN3CCOCC3)c3ccccc23)cc1
active: AC50 [9] 16.6 µM
inactive: outcome [7] | outcome [12]

COC[C@@H](NC(C)=O)C(=O)NCc1ccccc1
inactive: outcome [11] | outcome [8] | outcome [12] | outcome [9] | outcome [10]

C#C[C@]1(O)C=C[C@H]2[C@@H]3CCC4=CC(=O)CC[C@@H]4[C@H]3CC[C@@]21CC
inactive: outcome [11] | outcome [7] | outcome [8] | outcome [12] | outcome [9]

CCCC[N+]1(C)[C@@H]2CC(OC(=O)[C@H](CO)c3ccccc3)C[C@H]1[C@@H]1O[C@@H]12 (stereo partly drawn)
inactive: outcome [11] | outcome [7] | outcome [8] | outcome [12] | outcome [9] | outcome [10]

Fc1ccc(C(OCCN2CCN(CCCc3ccccc3)CC2)c2ccc(F)cc2)cc1
active: fluorescence slope change [6] 119% | AC50 [11] 14.8 µM | AC50 [7] 20.9 µM | AC50 [8] 8.33 µM | AC50 [12] 16.6 µM | AC50 [9] 18.6 µM | IC50 [10] 16.6 µM

NCC1(CC(=O)O)CCCCC1
inactive: fluorescence slope change [6] 23.2% | outcome [11] | outcome [7] | outcome [8] | outcome [12] | outcome [10]

C[C@]12CC[C@H](O)CC1=CC[C@@H]1[C@@H]2CC[C@]2(C)C(=O)CC[C@@H]12
inactive: fluorescence ratio [1] 0.94 | inhibition [2] 0.66% | inhibition [3] -2.76% | fluorescence ratio [4] 0.97 | outcome [11] | outcome [7] | outcome [8] | outcome [12] | outcome [9] | outcome [10]
